Measured values: paper PMC5700166
Numbering of substitutions follows the chain as printed.

Experiments:
Test in all cases: protein-binding microarray (PBM); PBM: ~300 nM protein, 6 mM HEPES pH 7.8, 80 mM KCl, 0.5 mM EDTA, 0.5 mM EGTA, 6% glycerol, 35 ng/ul poly-dIdC, 1% milk, 1 h, room temperature; Ap Aiptasia and Nv Nematostella (sea anemones) / Co Capsaspora / Aq Amphimedon (sponge) / Dm Drosophila / Hu human; RHD is the Rel homology domain; high values mean tight binding
Conditions in all cases: dsDNA, one strand shown
GST-Ap-NF-kB RHD = molecular target: T1, GST-Ap-NF-kB RHD (Exaiptasia pallida (Aiptasia), UniProt A0A913YAJ5 2-422)
T1 sequence: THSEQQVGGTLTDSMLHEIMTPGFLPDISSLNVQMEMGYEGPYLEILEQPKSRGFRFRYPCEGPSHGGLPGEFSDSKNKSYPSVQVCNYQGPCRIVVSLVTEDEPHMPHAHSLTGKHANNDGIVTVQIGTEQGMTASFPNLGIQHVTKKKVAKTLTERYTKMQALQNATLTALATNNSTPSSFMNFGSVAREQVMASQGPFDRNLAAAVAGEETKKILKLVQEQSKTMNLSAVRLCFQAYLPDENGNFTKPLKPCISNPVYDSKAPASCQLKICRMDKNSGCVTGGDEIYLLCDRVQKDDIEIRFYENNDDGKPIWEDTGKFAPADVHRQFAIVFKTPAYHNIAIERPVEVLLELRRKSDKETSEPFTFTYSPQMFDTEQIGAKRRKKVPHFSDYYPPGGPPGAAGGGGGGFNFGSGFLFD

[1] = molecular target: T2, GST-Nv-NF-kB (Cys allele) (Nematostella vectensis, UniProt E5G601 2-411)
T2 sequence: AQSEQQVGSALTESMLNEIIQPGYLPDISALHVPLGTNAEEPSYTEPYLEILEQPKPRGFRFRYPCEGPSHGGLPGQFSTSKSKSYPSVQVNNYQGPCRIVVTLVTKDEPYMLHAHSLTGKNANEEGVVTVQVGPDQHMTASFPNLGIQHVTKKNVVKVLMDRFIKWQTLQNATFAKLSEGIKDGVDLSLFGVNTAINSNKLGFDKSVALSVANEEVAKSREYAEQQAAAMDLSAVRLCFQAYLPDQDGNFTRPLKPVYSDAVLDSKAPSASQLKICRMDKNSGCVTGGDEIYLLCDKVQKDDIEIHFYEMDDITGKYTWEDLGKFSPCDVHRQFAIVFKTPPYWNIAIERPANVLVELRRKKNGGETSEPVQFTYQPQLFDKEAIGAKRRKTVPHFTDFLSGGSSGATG

[2] = molecular target: T3, GST-Nv-NF-kB (Ser allele) (Nematostella vectensis, UniProt A7UNT2 2-411)
T3 sequence: T2 sequence with Q21R, C66S, S207N, E215Q, V217A, E225K, A268E, D399E

GST-Co-NF-kB = molecular target: T4, GST-Co-NF-kB (Capsaspora owczarzaki, UniProt F1ARL5 200-546)
T4 sequence: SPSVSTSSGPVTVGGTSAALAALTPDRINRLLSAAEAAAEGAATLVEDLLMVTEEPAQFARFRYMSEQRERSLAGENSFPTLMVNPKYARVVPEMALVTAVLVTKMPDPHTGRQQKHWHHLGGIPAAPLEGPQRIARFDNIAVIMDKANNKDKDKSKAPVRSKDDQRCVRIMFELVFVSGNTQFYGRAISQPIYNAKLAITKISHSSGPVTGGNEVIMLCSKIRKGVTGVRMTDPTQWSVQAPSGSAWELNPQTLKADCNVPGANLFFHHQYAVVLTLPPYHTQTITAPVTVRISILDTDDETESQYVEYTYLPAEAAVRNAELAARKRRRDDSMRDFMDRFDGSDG

GST-Dm-Relish = molecular target: T5, GST-Dm-Relish (Drosophila melanogaster, UniProt Q94527 99-473)
T5 sequence: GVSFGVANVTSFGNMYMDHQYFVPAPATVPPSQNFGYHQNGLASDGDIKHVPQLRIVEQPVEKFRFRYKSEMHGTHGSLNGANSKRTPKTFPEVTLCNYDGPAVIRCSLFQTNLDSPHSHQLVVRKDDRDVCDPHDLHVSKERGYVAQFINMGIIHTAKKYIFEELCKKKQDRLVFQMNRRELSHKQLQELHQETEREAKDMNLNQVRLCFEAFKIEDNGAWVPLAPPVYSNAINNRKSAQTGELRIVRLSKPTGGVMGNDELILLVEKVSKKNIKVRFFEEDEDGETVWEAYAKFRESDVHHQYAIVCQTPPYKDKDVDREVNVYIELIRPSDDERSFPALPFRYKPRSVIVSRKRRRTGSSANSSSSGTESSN

GST-Aq-NF-kB = molecular target: T6, GST-Aq-NF-kB (Amphimedon queenslandica, UniProt A9Y5G7 2-389)
T6 sequence: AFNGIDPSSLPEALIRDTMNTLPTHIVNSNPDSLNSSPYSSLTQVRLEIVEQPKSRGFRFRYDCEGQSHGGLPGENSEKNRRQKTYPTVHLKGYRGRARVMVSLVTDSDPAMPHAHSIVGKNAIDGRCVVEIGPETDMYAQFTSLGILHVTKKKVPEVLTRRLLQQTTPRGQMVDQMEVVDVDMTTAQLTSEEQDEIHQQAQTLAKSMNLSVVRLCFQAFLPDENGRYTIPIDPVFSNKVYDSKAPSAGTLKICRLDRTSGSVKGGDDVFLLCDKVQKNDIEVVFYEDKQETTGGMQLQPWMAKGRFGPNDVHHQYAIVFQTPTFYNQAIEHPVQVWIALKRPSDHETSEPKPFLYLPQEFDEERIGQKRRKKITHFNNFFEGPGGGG

GST-Hu-p50 = GST-Hu-p50 (Homo sapiens, UniProt P19838 7-356)
Sequence of GST-Hu-p50 (P19838 7-356): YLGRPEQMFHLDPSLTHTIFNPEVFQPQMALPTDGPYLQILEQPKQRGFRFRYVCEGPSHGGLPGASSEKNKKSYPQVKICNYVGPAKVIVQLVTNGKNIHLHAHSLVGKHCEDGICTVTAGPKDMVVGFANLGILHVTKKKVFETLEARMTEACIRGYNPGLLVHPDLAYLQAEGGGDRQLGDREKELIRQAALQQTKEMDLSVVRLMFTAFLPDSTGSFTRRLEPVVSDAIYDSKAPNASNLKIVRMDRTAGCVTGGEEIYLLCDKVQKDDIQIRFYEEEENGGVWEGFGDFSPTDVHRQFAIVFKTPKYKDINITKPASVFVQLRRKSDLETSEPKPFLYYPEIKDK

| Sequence | binding signal (GST-Ap-NF-kB RHD) | binding signal [1] | binding signal [2] | binding signal (GST-Co-NF-kB) | binding signal (GST-Dm-Relish) | binding signal (GST-Aq-NF-kB) | binding signal (GST-Hu-p50) |
| --- | --- | --- | --- | --- | --- | --- | --- |
| CCGATTAACATCAGGGGATTGCATGATGTTAATCGGGTCTTGATTCGCTTGACGCTGCTG | 5.77 z-score | 5.89 z-score | 6.93 z-score | 2.38 z-score | 4.62 z-score | 4.23 z-score | 5.31 z-score |
| CCGATTAACATCAATTCCCCCCATGATGTTAATCGGGTCTTGATTCGCTTGACGCTGCTG | 7.01 z-score | 7.06 z-score | 6.97 z-score | 9.55 z-score | 4.89 z-score | 5.8 z-score | 6.18 z-score |
| CCGATTAACATCAGGGGGAAGTATGATGTTAATCGGGTCTTGATTCGCTTGACGCTGCTG | 5.44 z-score | 6.23 z-score | 7.96 z-score | 8.17 z-score | 5.72 z-score | 5.16 z-score | 5.57 z-score |
| CCGATTAACATCAGGAATGCCCCTGATGTTAATCGGGTCTTGATTCGCTTGACGCTGCTG | 5.19 z-score | 6.58 z-score | 3.31 z-score | 1.64 z-score | 5.92 z-score | 7.72 z-score | 5.39 z-score |
| CCGATTAACATCACGTACTCCCCTGATGTTAATCGGGTCTTGATTCGCTTGACGCTGCTG | 4.07 z-score | 2.77 z-score | 3.43 z-score | 2.99 z-score | 4 z-score | 2.92 z-score | 2.83 z-score |
| CCGATTAACATCAAGGGGGAATATGATGTTAATCGGGTCTTGATTCGCTTGACGCTGCTG | 7.61 z-score | 8.35 z-score | 9.33 z-score | 7.86 z-score | 4.64 z-score | 6.45 z-score | 6.95 z-score |
| CCGATTAACATCAAACTTCCCCTTGATGTTAATCGGGTCTTGATTCGCTTGACGCTGCTG | 6.88 z-score | 9.28 z-score | 9.81 z-score | 5.46 z-score | 7.55 z-score | 7.66 z-score | 6.98 z-score |
| CCGATTAACATCAGGGGGAAACCTGATGTTAATCGGGTCTTGATTCGCTTGACGCTGCTG | 8.24 z-score | 8.06 z-score | 9.71 z-score | 9.35 z-score | 7.54 z-score | 7.94 z-score | 7.23 z-score |
| CCGATTAACATCAGGCAGTCCCCTGATGTTAATCGGGTCTTGATTCGCTTGACGCTGCTG | 5.54 z-score | 4.49 z-score | 3.59 z-score | 1.33 z-score | 4.55 z-score | 5.52 z-score | 4.48 z-score |
| CCGATTAACATCATATGGGAAAATGATGTTAATCGGGTCTTGATTCGCTTGACGCTGCTG | 1.55 z-score | 3.76 z-score | 4.82 z-score | 3.09 z-score | 1.12 z-score | 2.17 z-score | 2.72 z-score |
| CCGATTAACATCATATTCCCCCATGATGTTAATCGGGTCTTGATTCGCTTGACGCTGCTG | 6.56 z-score | 7.4 z-score | 7.13 z-score | 8.84 z-score | 3.91 z-score | 5.97 z-score | 6.3 z-score |
| CCGATTAACATCATAAACCCCCATGATGTTAATCGGGTCTTGATTCGCTTGACGCTGCTG | 5.78 z-score | 4.95 z-score | 5.67 z-score | 2.59 z-score | 7.12 z-score | 4.77 z-score | 6.3 z-score |
| CCGATTAACATCAGAATCCCCCCTGATGTTAATCGGGTCTTGATTCGCTTGACGCTGCTG | 9.22 z-score | 7.84 z-score | 8.55 z-score | 7.63 z-score | 8.81 z-score | 7.37 z-score | 7.06 z-score |
| CCGATTAACATCAAAAAAAACCCTGATGTTAATCGGGTCTTGATTCGCTTGACGCTGCTG | 5.46 z-score | 6.25 z-score | 6.4 z-score | 1.62 z-score | 7.4 z-score | 7.35 z-score | 5.56 z-score |
| CCGATTAACATCAAGGGGGAATCTGATGTTAATCGGGTCTTGATTCGCTTGACGCTGCTG | 8.47 z-score | 8.91 z-score | 9.87 z-score | 8.32 z-score | 6.04 z-score | 6.38 z-score | 7.36 z-score |
| CCGATTAACATCAGGACCTCCCCTGATGTTAATCGGGTCTTGATTCGCTTGACGCTGCTG | 5.62 z-score | 4.17 z-score | 2.85 z-score | 2.53 z-score | 5.19 z-score | 6.93 z-score | 3.65 z-score |
| CCGATTAACATCAGGGGGATTTATGATGTTAATCGGGTCTTGATTCGCTTGACGCTGCTG | 8.91 z-score | 9.22 z-score | 10 z-score | 6.7 z-score | 8.87 z-score | 7.3 z-score | 7.42 z-score |
| CCGATTAACATCAGCCCGGGAAATGATGTTAATCGGGTCTTGATTCGCTTGACGCTGCTG | 2.45 z-score | 2.27 z-score | 2.11 z-score | 3.24 z-score | 1.04 z-score | 2.09 z-score | 1.28 z-score |
| CCGATTAACATCACTATACCCCCTGATGTTAATCGGGTCTTGATTCGCTTGACGCTGCTG | 4.71 z-score | 2.52 z-score | 3.85 z-score | 4.36 z-score | 2.21 z-score | 2.68 z-score | 3.41 z-score |
